Source: PubChem (several laboratories)
NR2F2 inh: NR2F2 (human) inhibition, primary screen; P24468; HEK293T NGFI-A luciferase reporter, luminescence; inhibition, % at 8.6 µM; 370,000 compounds, 0.7% hits; AID 686940;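 active = inhibition above a per-plate cutoff, mean inhibition of test wells between control levels plus 3 SD, cut at about 38% in these data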;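 also: cells cotransfected with COUP-TFII expression vector driving the NGFI-A reporter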
Gli-Sufu block: Gli-Sufu pathway antagonism; Sufu-KO-LIGHT fibroblasts, Gli luciferase reporter luminescence; 340,000 compounds, 0.74% hits; inhibition, % at 5 µM; AID 588413;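 active = inhibition above about 55%, limit read from the data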
GalR3 antag: human GalR3 antagonism; HEK293 GalR3-CNG cAMP membrane potential fluorescence; galR3 body fused to GalR1 C-terminus; inhibition, % at 3 µM; 360,000 compounds, 0.44% hits;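 active = inhibition above the screen-wide average plus 3 SD, cut at about 13% in these data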;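 also: forskolin and galanin both at EC90 stimulate the cells; cAMP rise reported by CNG channel membrane potential dye signal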
Target sequence (O60755 1-299 limits assumed): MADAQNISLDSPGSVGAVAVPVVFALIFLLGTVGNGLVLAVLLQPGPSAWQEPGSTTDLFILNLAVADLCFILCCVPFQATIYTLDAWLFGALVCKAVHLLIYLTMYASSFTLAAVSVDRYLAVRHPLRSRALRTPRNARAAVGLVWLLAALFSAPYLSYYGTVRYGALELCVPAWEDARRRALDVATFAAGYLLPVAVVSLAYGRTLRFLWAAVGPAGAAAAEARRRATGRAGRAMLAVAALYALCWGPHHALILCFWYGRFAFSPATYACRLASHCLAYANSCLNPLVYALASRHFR
FXN GAA850 act: activators of GAA850 frataxin (FXN) promoter; 360,000 compounds, 0.56% hits; activation, % at 6 µM; HEK293 lucGAA850 FXN promoter luciferase reporter, 24 h; percent of 10 µM SAHA response;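 active = activation above the average of all compounds screened plus 3 SD, cutoff fixed separately per campaign, cut at about 7.5% in these data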
SMARCA2 act: SMARCA2 function activation, primary screen | MG213 cells, MMTV-luciferase reporter, dexamethasone, overnight | activation, % at 9.1 µM | 370,000 compounds, 1% hits | AID 652017; in the data active = activation above about 7.8%
H9c2 protect: protects H9c2 cardiomyocytes from peroxide injury; AID 588492; 360,000 compounds, 0.63% hits; H2O2 injury protection, ATPLite, 2 h; protection from H2O2 cell death, % at 20 µM;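 active = compounds giving at least 50% protection of heart cells from peroxide-induced death in the single-dose screen, raw or plate-pattern-corrected value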
Gli antag conf: Gli-SUFU antagonism confirmation, single concentration. shares compounds with Gli-Sufu block. AID 602428. 2,500 compounds, 40% hits. Sufu-KO-LIGHT cells, Gli luciferase reporter, luminescence. inhibition, % at 5 µM;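 active = mean inhibition at 5 µM reaching about 45%, limit read from the data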
Gli cytotox: cytotoxic in Gli-SUFU antagonist counter-screen | 2,500 compounds, 32% hits | cytotoxicity, % at 5 µM | shares compounds with Gli-Sufu block | Sufu-KO-LIGHT cells cytotoxicity, ATP luminescence | AID 651994;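 active = mean cytotoxicity at 5 µM above about 25%, limit read from the data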;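 also: cells exposed to compound overnight for roughly 16 to 18 hours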
Wnt3a cs: counter-screen for Gli-SUFU antagonists: Wnt3a reporter inhibition | Wnt-LIGHT cells, Wnt3a-driven luciferase reporter, luminescence | shares compounds with Gli-Sufu block | inhibition, % at 6.25 µM | 2,500 compounds, 20% hits | AID 651995;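 active = mean inhibition above about 25%, limit read from the data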
Of the large screens only hits and unclear results are named; the others gave an inactive call (follow-up assays come after a bar, where shown). An excerpt weighted towards active compounds, which were near 3.4% of everything screened.

OC(c1ccccc1)(c1ccccc1)C1CCN(CCCOc2cccc(F)c2)CC1	none (no result: Gli-Sufu block, FXN GAA850 act, H9c2 protect)
Cc1ccc(NC(=O)[C@@H]2CCCN2S(=O)(=O)c2cccc3cccnc23)c(C)c1	none (no result: Gli-Sufu block, GalR3 antag, FXN GAA850 act, SMARCA2 act, H9c2 protect)
CCCC(=O)Nc1c(C(=O)OCC)[nH]c2ccccc12	Gli-Sufu block 75 | Gli antag conf inactive | Gli cytotox inactive | Wnt3a cs inactive
CN(C)c1ccccc1C(=O)N1CCCC(C(=O)c2ccc3ccccc3c2)C1 (centres undefined)	Gli-Sufu block 61 | Gli antag conf inactive | Gli cytotox inactive | Wnt3a cs inactive
COc1ccc(Cn2cc(CN3[C@@H](CC(C)C)COc4ccc(Cl)cc4S3(=O)=O)nn2)cc1	none (no result: Gli-Sufu block, GalR3 antag, FXN GAA850 act, H9c2 protect)
CC(=O)N1CCCN(C(=O)CCn2nnc3ccccc32)CC1	none (no result: Gli-Sufu block, GalR3 antag, FXN GAA850 act, H9c2 protect)
CCOc1cc(C(=O)OCc2ccc([N+](=O)[O-])cc2)ccc1OCC(=O)N1CCOCC1	none
O=C(CN1C(=O)COc2ccc(S(=O)(=O)N3CCCCC3)cc21)NCc1ccc(Cl)cc1	Gli-Sufu block 59 | Gli antag conf inactive | Gli cytotox 25 | Wnt3a cs inactive
CN1/C(=C\C(=S)NC(=O)c2ccc([N+](=O)[O-])cc2)C(C)(C)c2ccccc21	Gli-Sufu block 62 | Gli antag conf inactive | Gli cytotox inactive | Wnt3a cs 26
CC(C)[C@@H]1CC[C@@H](C)C[C@H]1OC(=O)C[n+]1cc(-c2ccc(Cl)cc2)n2c1CCCCC2	Gli-Sufu block 66 | Gli antag conf 77 | Gli cytotox 35 | Wnt3a cs inactive
Cc1ccc(N(C)S(=O)(=O)c2cc(-c3cnc(C4CC4)o3)ccc2C)cc1	none
CCCCC(=O)Nc1nnc(SCC(=O)NCC2CCCO2)s1 (centres undefined)	none
Cc1cc(C(=O)CSc2nc3ccccc3c(=O)n2C)c(C)n1Cc1ccc2c(c1)OCO2	Gli-Sufu block 73 | Gli antag conf 78 | Gli cytotox 38 | Wnt3a cs 49
Cc1c(NC(=O)C2CCCN(S(=O)(=O)c3c(C(C)C)cc(C(C)C)cc3C(C)C)C2)c(=O)n(-c2ccccc2)n1C (centres undefined)	none (no result: Gli-Sufu block, GalR3 antag, FXN GAA850 act, H9c2 protect)
CC(C)(C)C(=O)O[C@@H]1CCC[C@@]2(C(=O)N(Cc3ccccc3)c3ccccc32)[C@H]1NC(=O)CCc1ccccc1	none (no result: Gli-Sufu block, GalR3 antag, FXN GAA850 act, H9c2 protect)
COc1ccc(Nc2nc(N3CCOCC3)nc(N3CCOCC3)n2)c(OC)c1	Gli-Sufu block 59 | Gli antag conf inactive | Gli cytotox inactive | Wnt3a cs inactive
Cc1cc(N2CCOCC2)nc(C(C)C)n1	none
CCN1CCc2c(OCC(=O)Nc3ccccc3)cccc2C1=O	none
CCCN1CCS(=O)(=O)N(Cc2cn(Cc3ccc(OC)cc3)nn2)C(C(=O)OC)C1 (centres undefined)	none (no result: Gli-Sufu block, GalR3 antag, FXN GAA850 act, H9c2 protect)
Cc1ccccc1NS(=O)(=O)c1ccc(C(=O)N(C)CC(=O)Nc2ccccc2Br)cc1	none
CC(=O)c1c(C)[nH]c(C(=O)OCC(=O)NCc2ccc(Cl)cc2)c1C	none
CC1(C)CN(C2CCCCC2)C(=O)[C@H]1CC(=O)Nc1ccc(Br)cc1	none (no result: Gli-Sufu block)
Cc1ccc2c(c1)c(N=Nc1cccc(C(=O)O)c1)c(O)n2C	none
CCOC(=O)Cn1c(COc2ccccc2OC)[n+](C)c2ccccc21	none | Gli antag conf inactive | Gli cytotox inactive | Wnt3a cs inactive
CCn1c(/C=C/Nc2ccccc2)[n+](CC)c2ccc(Cl)cc21	none | Gli antag conf inactive | Gli cytotox inactive | Wnt3a cs inactive
CCCc1cc(=O)[nH]c(SCC(=O)NC2CC2)n1	none | Gli antag conf inactive | Gli cytotox inactive | Wnt3a cs inactive
CN(C)c1ccc(/C=N/NC(=O)C[n+]2ccccc2)cc1	none | Gli antag conf inactive | Gli cytotox inactive | Wnt3a cs inactive
Cc1ccc(Nc2nc(N/N=C\c3ccc4c(c3)OCO4)nc(N3CCOCC3)n2)cc1	Gli-Sufu block 56 | Gli antag conf 50 | Gli cytotox 35 | Wnt3a cs inactive
COCCn1cnnc1SCC(=O)Nc1cccc(S(=O)(=O)N(C)c2ccccc2)c1	none
COC(=O)[C@]12C[C@H](CC(=O)NCc3cccc(C(F)(F)F)c3)C(=O)N(Cc3cccc4ccccc34)C1=C[C@H](COCc1ccccc1)O[C@@H]2C	none (no result: Gli-Sufu block, GalR3 antag, FXN GAA850 act, H9c2 protect)
